# Reference: PubChem BioAssay AID1745847 (National Center for Advancing Translational Sciences (NCATS), 2022)
# Screen size: about 2,100 compounds; about 670 (32%) were called active. Not shown: some 50% with an inconclusive outcome. This is one part of the list. A number with no mark means an inactive call. The call rests on the fitted dose curve; in most records, active means well fitted inhibition curve with a large enough effect; inconclusive means small, poorly fitted or top-dose-only effect; inactive means no such curve, though single readings can be large or run the other way.
# Assay: CMV-Luciferase Counterscreen for Inhibitors of ATXN expression; further: nearly all actives have a fitted effect of over 55% in size
# Details: HEK-293 CMV-luciferase reporter, luminescence, 24 h; series mostly up to 57.5 µM
# Source text: PI: Daniel Scoles Ph.D. University of Utah School of Medicine, Salt Lake City, Utah MLPCN Grant: NS073009 Spinocerebellar ataxia type 2 (SCA2) is a multisystem neurodegenerative disease caused by a dominantly acting mutation leading to expansion of a polyQ domain in the ataxin-2 protein (ATXN2). SCA2 patients develop progressive ataxia and later lose function in other neuronal systems. Prominent parkinsonian signs develop in some patients. Like many neurodegenerative disorders, no symptomatic or disease-modifying treatments are known. The primary objective of the proposed research is to identify compounds inhibiting ATXN2 expression and to test them for efficacy in SCA2 mouse models. We have developed a cell-based assay paired with an in vivo mouse model using identical luciferase expression constructs. This approach takes advantage of an ATXN2-luciferase transgene, with the luciferase gene flanked by the upstream and downstream portions of the ATXN2 gene. Here we describe a 5-7 dose quantitative high thoroughput screen (qHTS) for compounds lowering ATXN2 expression. We screened the NIH Molecular Libraries Small Molecule Repository (MLSMR) and NCGC's mechanistically annotated (MIPE) and drug repurposing (NPC) collections of compounds for lowering expression of an ATXN2-luciferase reporter in HEK-293 cells. The assay is a multiplexed cell viability assay to ensure target reduction in the absence of cytotoxicity. Secondary qHTS assays included a CMV-luciferase reporter expressed in HEK-293 cells as well as a biochemical assay using recombinant luciferase to detect inhibitors of the reporter enzyme. Compounds that inhibit ATXN2 expression but is not cytotoxic were selected for confirmatory and secondary screens.
# PROTOCOL TABLE (as described by Inglese J, Shamu CE and Guy RK. 2007) SEQUENCE No. (e.g., 1, 2, 3, etc.); PARAMETER (e.g., Cells, Incubation, Reagent, etc.); VALUE; DESCRIPTION. 1; Cells; 4 uL; white, solid bottom, 1536-well Greiner assay plate. 2; Incubation; 2 hr; 37 degree C in 5% humidified CO2. 3; Compounds; 23 nL; Kalypsis pintool (Wako USA) equipped with a 1536-well pin head. 4; Incubation; 24 hr; 37 degree C in 5% humidfified CO2. 5; Reagent; 1 uL; Gly-Phe-7-Amino-4-trifluoromethylcoumarin. 6; Incubation; 30 min; 37 degree C in 5% humidfified CO2. 7; Detection; Fluorescence; Viewlux plate reader (PerkinElmer). 8; Reagent; 3 uL; SteadyGlo luciferase solution (Promega). 9; Incubation; 5 min; room temperature. 10; Detection; Luminescence; ViewLux plate reader (PerkinElmer). NOTES (numbers refer to Sequence numbers above) 1. HEK-293 cells expressing CMV-luciferase reporter (designated as SC cells) were suspended in phenol-red free DMEM and dispensed in assay plates using a Multidrop Combi dispenser (Thermo Fisher Scientific). 2. Assay plates were incubated. Evaporation was prevented by covering assay plates with metal lids containing holes to allow gas diffusion. 3. Compounds were added in a dose response manner with the final concentrations of 57, 11.4, 2.28, 0.46, 0.091, 0.018, 0.0037 uM. Vehicle-only plates, with DMSO being pin-transferred to columns 5-48, were inserted uniformly at the beginning and the end of each library to monitor and record any shifts in assay performance. 5. 125 uM Gly-Phe-7-Amino-4-trifluoromethylcoumarin (MP Biomedicals) working concentration was used at a final concentration of 25 uM. 7. To assess cell viability; the assay plates were read using the ViewLux high-throughput CCD imager (PerkinElmer), wherein single end-point fluorescence measurement was acquired (excitation 405/10; emission 540/25 nm). 8. Detection reagent SteadyGlo Luciferase (Promega) was added to the assay plate. 10. Luminescence is then measured on the ViewLux imager equipped with a clear emission filter using a 2 sec exposure. […]
# On the % scale 0 is the no-effect control and ±100 the full control effect; potency means the concentration at half of the fitted maximal effect.
SMILES,"activity change, negative = inhibition",Potency
Clc1ccc2[nH]c3c(c2c1)CCNC3,-18.6% [at 11.4 µM],–
CCCCN=C[C@]12CCC(O)CC1(O)CCC1[C@@H]2CC[C@]2(C)[C@H](C3C=CC(=O)O3)CCC12O (some centres not stated),–,inactive
CCCCCCC(=O)N/N=C/c1c(O)n(CCCC)c(=S)[nH]c1=O,–,12.6 µM (active)
C[C@@H]1O[C@@H](O[C@@H]2C=C3CC[C@@H]4C(CC[C@]5(C)[C@@H](c6ccc(=O)oc6)CC[C@]45O)[C@@]3(C)CC2)[C@H](O)[C@H](O)[C@H]1O (some centres not stated),–,inactive
CC(C)CCn1c(N)c(C(=O)NCc2cccs2)c2nc3ccccc3nc21,–,14.1 µM (active)
C[C@]12CCC3C(CCC4=CC(O)CC[C@@]43/C=N/O)C1(O)CCC2C1=CC(=O)OC1 (some centres not stated),–,inactive
COC1C(O)C(C)OC(OC2C(Oc3cccc4c(O)c5c(=O)oc6ccc(C)c7c(=O)oc(c34)c5c67)OC(C)C(O)C2O)C1O (configuration not stated),-15.7% [at 11.4 µM],–
CCC1CN2CCc3cc(OC)c(OC)cc3C2CC1CC1NCCc2c1[nH]c1ccc(O)cc21 (configuration not stated),–,0.0891 µM (active)
COC(=O)c1nc(-c2ccc3c(n2)C(=O)C(N)=C(OC)C3=O)c(N)c(-c2ccc(OC)c(OC)c2O)c1C,–,14.1 µM (active)
CCC(C)(O)C(=O)OC1C(=O)OC2CC3C(C)=CC(=O)C(O)C3(C)C3C4(O)OCC23C1C(C)C4O (configuration not stated),–,0.316 µM (active)
COc1cccc2c1cc([N+](=O)[O-])c1c(C(=O)O)cc3c(c12)OCO3,–,inactive
CC(=O)O[C@H]1[C@H]2O[C@]23[C@@H]2CC[C@]4(O)C[C@@H](O)CC[C@]4(C)C2CC[C@]3(C)[C@H]1c1ccc(=O)oc1 (some centres not stated),-18.3% [at 11.4 µM],–
COC1C(O)C(C)OC(OC2CCC3(C)C(CCC4C3C(O)CC3(C)C(C5=CC(=O)OC5)CCC43O)C2)C1O (configuration not stated),–,inactive
CC(=O)OC1(C)CC(C)C(=O)C(C(O)CC2CC(=O)NC(=O)C2)C1 (configuration not stated),–,0.126 µM (active)
CCOC(=O)[C@]12Cc3ccsc3[C@H]1N(Cc1ccccc1)C(=O)c1ccccc12,–,3.16 µM (active)
COc1ccc(N=Cc2c(O)n(-c3ccc(C)cc3)c(=O)[nH]c2=O)cc1,–,inactive
C[C@@H]1C[C@@H]([C@H](O)CC2CC(=O)NC(=O)C2)C(=O)[C@@H](C)C1,–,2.82 µM (active)
CC[C@@]1(O)C(=O)OCc2c1cc1n(c2=O)Cc2cc3c(NC(=O)CN)cccc3nc2-1,–,0.0562 µM (active)
CCOC(=O)c1c(N)n(CCN2CCCCC2)c2nc3ccccc3nc12,–,inactive
CC12CCC(O)CC1CCC1C2CCC2(C)C(C3=CC(=O)OC3)CCC12O (configuration not stated),–,inactive
C=CCCC[C@@H]1OC(=O)CNC(=O)C([C@@H](C)CC)NC(=O)[C@@H]2CCCN2C(=O)C([C@@H](C)CC)OC(=O)[C@H](Cc2ccccc2)N(C)C(=O)[C@H](C(C)C)NC(=O)C1(C)C (some centres not stated),–,3.98 µM (active)

SMILES,"activity change, negative = inhibition",Potency
C1=NCCc2c1[nH]c1ccccc21,110% [at 11.4 µM],–
O=c1[nH]c2ccccc2n1C1CCN(C(CCc2ccccc2)c2nnnn2C2CCCC2)CC1 (configuration not stated),–,14.1 µM (active)
CC1OC(OC2C(O)CC(OC3C(O)CC(OC4CCC5(C)C(CCC6C5CCC5(C)C(C7=CC(=O)OC7)C(O)CC65O)C4)OC3C)OC2C)CC(O)C1O (configuration not stated),–,inactive
Cc1ccc(-c2nc(N(C)C3CCN(C)CC3)c3ccccc3n2)cc1,–,17.8 µM (active)
CSCCC(c1nnnn1-c1c(C)cccc1C)N1CCC2(CC1)C(=O)NCN2c1ccccc1 (configuration not stated),–,28.2 µM (active)
C[C@H]1[C@@H](OS(=O)(=O)O)C[C@@H]2C[C@H]([C@@H](O)c3cc(=O)[nH]c(=O)[nH]3)NC3=NC[C@H]1N32,–,14.1 µM (active)
C[C@H]1CCC[C@H](O)CCCCCc2cc(O)cc(O)c2C(=O)O1,13.6% [at 11.4 µM],–
c1ccc2sc(N3CCNCC3)nc2c1,–,inactive
C[C@H]1C[C@@H](C)C(=O)[C@@H]([C@H](O)CC2CC(=O)NC(=O)C2)C1,–,0.282 µM (active)
NC(Cc1ccc(F)cc1)c1csc(Nc2ccccn2)n1 (configuration not stated),–,inactive
COc1cc2c(cc1OC)C1C(=O)c3ccc4c(c3OC1CO2)CC(C(C)C)O4 (configuration not stated),–,0.794 µM (active)
CCn1c(O)c(/C=N/NC(=O)c2ccccc2)c(=O)n(CC)c1=S,–,inactive
COc1ccc(CCNCc2ccc(F)cc2)cc1OC,-5.47% [at 11.4 µM],–
CCC(C)OC(=O)c1c(N)n(Cc2cccs2)c2nc3ccccc3nc12 (configuration not stated),–,17.8 µM (active)
O=C1NC2C(=CC(O)C(O)C2O)c2cc3c(cc21)OCO3 (configuration not stated),–,0.251 µM (active)
CCCCCOc1ccc(C)cc1CN(CCCl)CCCl,–,15.8 µM (active)
CC12CCC3C(CCC4(O)CC(O)CCC34C=NO)C1(O)CCC2C1=COC(=O)C1 (configuration not stated),–,inactive
Cc1c2ccncc2c(C)c2c1[nH]c1ccccc12,–,5.01 µM (active)
COc1ccc2c(c1)C(c1ccc(N(CCCl)CCCl)cc1)=NCC2,–,22.4 µM (active)
CCCCC(=O)N/N=C/c1c(O)n(CCC2=CCCCC2)c(=O)[nH]c1=O,–,10 µM (active)
CNC(=O)Nc1ccc(C(=O)N/N=C\C23CC[C@@H](O)CC2(O)CC[C@@H]2[C@@H]3CCC3(C)C(C4=CC(=O)OC4)CCC23O)cc1 (some centres not stated),–,inactive

SMILES,"activity change, negative = inhibition",Potency
COc1ccc(C[C@H]2NC[C@H](O)[C@H]2OC(C)=O)cc1,–,0.0631 µM (active)
Cc1cccc(C)c1-n1nnnc1C(c1cc2ccccc2o1)N1CCC(n2c(=O)[nH]c3ccccc32)CC1 (configuration not stated),–,8.91 µM (active)
C[C@]12CC[C@H](O)C[C@H]1CC[C@@H]1[C@@H]2CC[C@]2(C)[C@@H](C3=CC(=O)OC3)CC[C@]12O,–,inactive
COc1cccc(C(c2nnnn2-c2ccc3c(c2)OCCO3)N2CCC(n3c(=O)[nH]c4ccccc43)CC2)c1OC (configuration not stated),–,3.16 µM (active)
N#Cc1cn(C2OC(CO)C(O)C2O)c2ncnc(N)c12 (configuration not stated),-77.3% [at 11.4 µM],–
CC12CCC(O)CC1CCC1C2CCC2(C)C(C3=CC(=O)OC3)C(O)CC12O (configuration not stated),–,inactive
CCC1(OC(=O)CN)C(=O)OCc2c1cc1n(c2=O)Cc2cc3ccccc3nc2-1 (configuration not stated),-43.6% [at 11.4 µM],–
Cc1ccc(N2C(=O)NC(=O)/C(=C/C=C/c3ccco3)C2=O)cc1,82.1% [at 11.4 µM],–
C[C@]12CC[C@H](O)C[C@H]1CC[C@@H]1C2CC[C@]2(C)[C@@H](C3=CC(=O)OC3)[C@@H](O)C[C@]12O (some centres not stated),-13.9% [at 11.4 µM],–
COc1cc2nc(CN3CC=C(c4ccccc4)CC3)[nH]c(=O)c2cc1OC,–,inactive
CC(C)(C)n1nnnc1C(CCc1ccccc1)N1CCC(n2c(=O)[nH]c3ccccc32)CC1 (configuration not stated),–,20 µM (active)
O=[N+]([O-])c1ccc(C(c2ccc([N+](=O)[O-])cc2)c2ccc([N+](=O)[O-])cc2)cc1,–,17.8 µM (active)
O=C(CSC1c2ccccc2-c2ccccc21)N/N=C/c1ccccc1O,–,3.16 µM (active)
CC1CC(C)CC(C)C(O)C(C#N)=CC=CCC(C2CCCC2C(=O)O)OC(=O)CC(O)C(C)C1 (configuration not stated),–,0.316 µM (active)
C[C@H]1CCC[C@@H](O)CCC/C=C/c2cc(O)cc(O)c2C(=O)O1,-23.1% [at 11.4 µM],–
COc1ccc(CC2NCC(O)C2OC(C)=O)cc1 (configuration not stated),–,0.316 µM (active)
CC(=O)OC1CC2(O)C3CCC4CC(O)CCC4(C)C3CCC2(C)C1C1=CC(=O)OC1 (configuration not stated),–,inactive
COc1ccc(CC2C(=O)NC(C)C(=O)N(C)C3C(=O)N(C)C(Cc4ccc(O)c(c4)Oc4ccc(cc4)C3O)C(=O)NC(C)C(=O)NC(C)C(=O)N2C)cc1 (configuration not stated),–,0.891 µM (active)
CCCCCCC(=O)N/N=C/c1c(O)n(CCc2ccccc2)c(=O)[nH]c1=O,–,6.31 µM (active)
CCC(C)N1C(=O)/C(=C\c2cnc(N(C)C)nc2)C(=O)NC1=S (configuration not stated),–,inactive
